# In article PMC5540273 (PLoS ONE, 2017):
# Test system: T1, YANK2
# T1 construct: gene STK32B
# Settings: concentration: 1 μM, replicates: in singlicate; n = 1
# 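Further: KINOMEscan kinase panel screen.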
row,Compound,%Inh
1,O=C(Nc1cccc(-c2nn3ccccc3c2-c2ccnc(Nc3cccc(F)c3)n2)c1)c1c(F)ccc(F)c1Cl [GSK357952],75%
2,c1ccc(-c2cnc3nccnn23)cc1 [AH20685],0%
3,CN(c1ccc(NC(=O)Nc2cc(C(F)(F)F)ccc2F)cc1)c1ccnc(Nc2ccc(S(N)(=O)=O)cc2)n1 [GW809893],0%
4,O=C(Nc1n[nH]c2cc(-c3ccoc3)ccc12)C1CC1 [SB-738481],0%
5,C[C@@H]1CC[C@@H](C(=O)Nc2ccccc2)CN1c1cc(-c2ccc3c(N)n[nH]c3c2)nc(N)n1 [GSK2286062],0%
6,O=C(Nc1cccc(-c2nn3ncccc3c2-c2ccnc(Nc3ccccc3)n2)c1)c1c(F)cccc1F [GSK198271],38%
7,COc1cccc(NC(=O)NC2CCN(c3ccnc(Nc4cc(OC)c(OC)c(OC)c4)n3)C2)c1 (stereo not drawn) [GSK1379763],0%
8,CN1CCN(CCCNc2nccc(-c3c(-c4ccc(F)cc4)nn4cc(C(F)(F)F)ccc34)n2)CC1 [GW621581],8%
9,Nc1n[nH]c2cnc(-c3ccccc3)cc12 [SB-642124],0%
10,Cc1occc1-c1ncc(OC[C@@H](N)Cc2c[nH]c3ccccc23)cc1-c1ccc2[nH]nc(C)c2c1.O=C(O)C(F)(F)F [GSK682037],95%
11,Cl.NC(=O)c1cccc(Nc2nccc(Nc3ccc(Oc4c(Cl)cccc4Cl)c(Cl)c3)n2)c1 [GW659009],0%
12,CCCCc1nn2ncccc2c1-c1ccnc(Nc2ccc(N3CCN(C)CC3)cc2)n1 [GW684941],74%
